# Source: PubChem BioAssay AID434973 (Sanford-Burnham Center for Chemical Genomics, 2010)
# Hit rate of the full screen: of about 330,000 compounds, about 4,900 (1.5%) were called active. Shown is part of a subset that was picked to be rich in actives. Unmarked numbers belong to inactive results.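 The calls were made as follows: active = inhibition above about 50% at the single test dose (limit read from the data); inactive = the rest.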
# Biological target: Sentrin-specific protease 7 (Homo sapiens) (UniProt Q9BQF6)
# Assay: blockers of human SENP7 peptidase activity – biochemical, luminescence, uHTS, primary screen (AID 434973);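 also: plate controls were DMSO with enzyme for no effect and no enzyme buffer wells for full effect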
# Settings: recombinant SENP7, Z-RLRGG-aminoluciferin luminescence, 40 min; at 5 µM; active compounds read high
row,SMILES,inhibition
1,O=C(COC(=O)c1ccc2ncsc2c1)Nc1ccc(Cl)cc1,-7.82%
2,CN(CC(=O)Nc1ccc(F)cc1)CC(=O)N1CCCCC1,4.6%
3,Cc1cc(C(=O)NNC(=O)c2ccccc2O)c(C)o1,9.67%
4,CCCCN(C(=O)C1=NN(c2cc(C)ccc2C)C(=O)CC1)c1c(N)n(CCC)c(=O)[nH]c1=O,1.8%
5,CCC(=O)Nc1ccc(C(=O)NNC(=O)c2ccc(Cl)cc2)cc1,-16.2%
6,CC[C@]1(C(=O)OC)[C@H]2C(=O)N(Cc3ccccc3)C(=O)[C@H]2[C@H]2CN=C(SCc3ccc(C#N)cc3)N21,-3.53%
7,Cc1ccsc1C(=O)OCC(=O)c1cc(C)n(CC2CCCO2)c1C (stereo not given),94.5% (active)
8,CN(Cc1ccccc1)C(=O)c1cccc(C(=O)N(C)Cc2ccccc2)c1,0.789%
9,c1ccc(Nc2nc(-c3ccncc3)cs2)nc1,85.5% (active)
10,O=C(Nc1ccc(Cl)cc1)/C(=C1\CCCN1)[N+](=O)[O-],16.3%
11,O=C1CC(Cc2ccccc2)C(=O)N1c1ccc(Cl)cn1 (stereo not given),-5.29%
12,COC(=O)c1ccc(S(=O)(=O)N(CCO)Cc2ccccc2)n1C,1.52%
13,Cc1ccnc(NC(=O)Cn2ccc([N+](=O)[O-])n2)c1,10%
14,Cc1ccc(S(=O)(=O)N2CCN(C(=O)c3ccc(-n4cncn4)c([N+](=O)[O-])c3)CC2)cc1,0.142%
15,OC(CNC1CCCC1)COc1ccc(F)cc1 (stereo not given),7.04%
16,Clc1ccccc1SCc1nc2ccccc2[nH]1,35.5%
17,Brc1ccc(-c2nnc(-c3ccccc3)o2)o1,57.6% (active)
18,COc1cc(/C=N/Nc2nc3ccccc3s2)ccc1O,81.9% (active)
19,O=C(N/N=C/c1ccc([N+](=O)[O-])cc1)C(=O)N1CCCC1,-3.45%
20,Fc1ccccc1-c1cc2cc3c(cc2cn1)OCO3,77.3% (active)
21,CN(Cc1nc2ccccc2s1)C(=O)c1ccc(F)cc1,0.624%
22,Cc1ccc(NC(=O)c2cc(-c3ccccc3O)n[nH]2)cc1C,-11.8%

row,SMILES,inhibition
1,COc1cccc(C(=O)c2cc3ccc(O)cc3oc2=O)c1,100% (active)
2,COc1ccc(/C=C2\SC(=S)N(CC(=O)NNC(=O)c3ccncc3)C2=O)cc1,5.57%
3,COc1ccc(-c2cn3ccc(C)cc3n2)cc1,98.1% (active)
4,O=S(=O)(c1cccc(-c2nnc(SC(F)F)n2-c2ccccc2)c1)N1CCCCC1,1.56%
5,COc1cc(C2/C(=C(\O)c3ccc4c(c3)CC(C)O4)C(=O)C(=O)N2Cc2ccco2)ccc1O (stereo not given),2.43%
6,COc1cccc(COC(=O)C2CCN(S(=O)(=O)c3ccc(Cl)cc3)CC2)c1OC,11.2%
7,CCN(CC)S(=O)(=O)c1ccc(-c2cn3ccc(C)cc3n2)cc1,10.3%
8,O=C(COC(=O)/C=C/c1cccs1)NC1CCCCC1,6.28%
9,COc1ccc(S(=O)(=O)N2CCN(C(=O)c3cc(C)oc3C)CC2)cc1,3.33%
10,C=CCN(c1ccc(C(=O)Nc2cc(C)cc(C)c2)cc1)S(C)(=O)=O,6.36%
11,Cc1ccc(S(=O)(=O)/N=S(\C)C(C)C)cc1 (stereo not given),-7.18%
12,O=C(COC(=O)c1c2c(nc3ccccc13)CCCC2)c1ccc(Br)s1,14.3%
13,CC1CCCC(NC(=O)c2cc(-c3ccncc3)nc3ccccc23)C1C (stereo not given),-16.1%
14,COc1ccc(C(=O)Nc2cccc(NC(=O)c3ccc(OC)cc3OC)n2)c(OC)c1,0.763%
15,CN(c1ccc2nc3ccccc3c(=O)n2n1)C1CCCCC1,93.7% (active)
16,O=C(Nc1ccn(Cc2ccccc2F)n1)c1ccc(COc2ccc(Cl)cc2Cl)o1,-4.47%
17,Cc1ccnc(-n2sc3ccccc3c2=O)n1,-5.5%
18,Cc1ccnc(NC(=O)CCCOc2ccccc2)c1,-12.2%
19,Cc1ccc(C(=O)N/C(=C/c2cccnc2)C(=O)O)cc1,-9.12%
20,C=C(Cl)COC(=O)C1C2C=CC(C2)C1C(=O)O (stereo not given),-1.65%
21,COc1cc(C(=O)OC2CCOC2=O)c([N+](=O)[O-])cc1OC (stereo not given),-1.58%
22,C/C(=N\NC(=O)c1ccoc1C)c1ccccc1O,51.5% (active)

row,SMILES,inhibition
1,Cn1c(CCN2CCCCCC2)nc2cc(NC(=O)Nc3ccccc3)ccc21,10%
2,Cc1ccc(Nc2nc(-c3ccc(O)cc3O)cs2)nc1,-5.69%
3,CC12C(=O)N(c3ccccc3)C(=O)C1C(c1ccccc1)N1CCCN12 (stereo not given),-4.08%
4,O=C(Nc1ccccc1Cl)c1ccc2nsnc2c1,50.7% (active)
5,COCn1c(C(O)c2ccccc2)cc2ccccc21 (stereo not given),12.5%
6,COc1ccccc1C(=O)Nc1ccc(C)c(S(=O)(=O)N2CCCCC2)c1,-5%
7,CN1C/C(=C/c2cccs2)C(=O)/C(=C\c2cccs2)C1,7.35%
8,O=C(Cn1c(=S)nc2ccccn21)N1CCc2ccccc2C1,-0.589%
9,O=C(Nc1ccccc1)c1ccc(NC(=O)c2cccs2)cc1,67.8% (active)
10,O=C(Nc1cccc(C(=O)N2CCCC2)c1)c1ccccc1,-13%
11,COc1ccc(C(=O)Nc2nc(-c3ccc(OC)cc3)c(-c3ccc([N+](=O)[O-])cc3)s2)cc1,-0.702%
12,O=C(Nc1nc2ccc([N+](=O)[O-])cc2s1)c1ccncc1,85.8% (active)
13,O=C(/C=C/c1ccc2c(c1)OCO2)NCc1ccc(F)cc1,-2.53%
14,Cc1cnc(NC(=O)c2ccccn2)s1,82.8% (active)
15,O=C(O)/C=C/C(=O)NNc1ccc([N+](=O)[O-])cc1,81.7% (active)
16,CCOC(=O)N1CCC(NC(=O)c2cnn3ccccc23)CC1,-0.379%
17,CC(C)c1c(O)nc(SCCOc2ccc(Cl)cc2)[nH]c1=O,8.54%
18,CC(C)C(=O)NCc1cc(-c2ccc(Cl)cc2)no1,5.4%
19,CCN(CC)C(=O)Cn1cc(S(=O)(=O)CC(=O)NCc2ccc3c(c2)OCO3)c2ccccc21,-2.79%
20,CCOc1ccc(C(=O)NCC(=O)N2CCCCCCC2)cc1OCC,6.97%
21,FC(F)(F)c1ccnc(Oc2ccc(C3=NCCS3)cc2)c1,67.2% (active)
